According to paper PMC12136788:
Numbering of substitutions follows the chain as printed. In all, about 24,000 sequences were measured (“enrichment r”: median about 0.99, highest 2% from about 3.7 on). What follows is part of a selection rich in the highest values, with near analogues and random picks from the rest.

T1: UNK ZnF1-3 (human, UniProt Q9C0B0 31-174)
T1 sequence: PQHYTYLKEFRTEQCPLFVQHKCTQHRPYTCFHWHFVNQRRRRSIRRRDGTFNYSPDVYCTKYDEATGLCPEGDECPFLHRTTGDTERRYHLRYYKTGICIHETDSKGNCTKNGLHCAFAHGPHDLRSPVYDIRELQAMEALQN

B1: chr5:131913501:131913502:-_ENSMUSG00000029673_ENSMUST00000160071|mus_mus|FALSE|FALSE (ssRNA)
RNA: GGGAGUUCUACAGUCCGACGAUCGUUCCAGUGCACAGAAUCCUUGGGAUUUUUUUUUUCUUUUUAGUUGUUGUCUUAAAAAAAAAAAAAUUAAAACGAAAGAAAGAAAACAAAACACCGCACACAUCUGGUGUCCACAAAAUCCAACAGAGGAUUGAGCAUCA
B2: 141912308_141912428_1497_3pUTR_ENSMUSG00000028273_ENSMUST00000029941|mouse|control|control (ssRNA)
RNA: GGGAGUUCUACAGUCCGACGAUCUUGGCACCGGCCACAUUCAGGAGCAAAGAACUUCUCAUAGCAUAGCUCACAGUACAGUGCUCCCUUCUCCUCUACAAAGCCUAUGUAGGCCAUUGUGUUUUUGCAAUGAGCACAGUUAAACAACAGAGGAUUGAGCAUCA
B3: chr11:51934471:51934472:+_ENSMUSG00000020349_ENSMUST00000020608|perfect_dup|motif|central (ssRNA)
RNA: GGGAGUUCUACAGUCCGACGAUCGAUUGCAGCUUGGUUACCACAACGAUAACAAUAGUUUGGAGCACUGAAAAUCGUUACGGCAUUCCGGUCAUGGCACCAGUUAUAUCCCUCCAUCACUAGCUGGUGAGCUCUAGACACCAACAACAGAGGAUUGAGCAUCA
B4: chr12:16048344:16048345:+_ENSG00000023734_ENST00000419869|hu_hu|hu_hu_hu_mus_True|38_68 (ssRNA)
RNA: GGGAGUUCUACAGUCCGACGAUCAGAUCGUCCAUAAGUAAUAACCAAAAUCUCUCCUUCAGGAAUAUAUUCCAUACUGCUAACAGACAUAUUAAAAUUUAGAGAUUUCACUUCUGUCAUUGUGGCAUGAUCCCAGAGCCGAACCAACAGAGGAUUGAGCAUCA
B5: chr1:115282395:115282396:-_ENSG00000009307_ENST00000339438|hu_hu|FALSE|FALSE (ssRNA)
RNA: GGGAGUUCUACAGUCCGACGAUCAUUAUACUGUGAACAGUGGAAGAAAAGUCUAGCUUGACGUUCUGAACACUGAAUAAAUCCGUAAGAGGUUAACAGUUUUUCAAUAACCCCAGUUUCACGCAGUGCUGCUGAAGUACCAUUCAACAGAGGAUUGAGCAUCA
B6: 35805507_35818940_561_CDS_ENSG00000108100_ENST00000265375|human|control|control (ssRNA)
RNA: GGGAGUUCUACAGUCCGACGAUCUUCAUCAAAAAUAUCUAAGAGCAUCCUUCCAUCUGGGUCCCUGUUUUUGAUGUGAUAAUAUAUUGCAAGAGCGACACAUUUAAUUGUAUACUUGAGGUUUGGUUGACUGACUGUGCUAUCCAACAGAGGAUUGAGCAUCA
B7: 44216504_44217224_307_CDS_ENSG00000096384_ENST00000371646|human|control|control (ssRNA)
RNA: GGGAGUUCUACAGUCCGACGAUCCAAAGUCAGGGUACGUUCCUGAGGGUUGGGGAUGAUGUCAAUUUUCAGCUCUUUACCACUGUCCAACUUCGAAGGGUCUGUCAGGCUCUCAUAGCGAAUCUUGUCCAAGGCAUCAGAAGCCAACAGAGGAUUGAGCAUCA
B8: chr1:133829981:133829982:+_ENSMUSG00000026434_ENSMUST00000062264|mus_hu|motif|central (ssRNA)
RNA: GGGAGUUCUACAGUCCGACGAUCUAUCAGAAAUAUAGAAUACAUUUUUCAAUCUAAUGAAUUAAUUUUAAAAGGGACCCGGAACAAGAAGCCCAAUCAAAUGCACACAAGUAAUCUAGAAGACAUGAUUACCUCUAAAAUAUGCAACAGAGGAUUGAGCAUCA
B9: 55340085_55340205_1272_CDS_ENSMUSG00000021488_ENSMUST00000099490|mouse|control|control (ssRNA)
RNA: GGGAGUUCUACAGUCCGACGAUCUUCUUUCUGUUUCCCUCUUUUCCUAAGGACAGGUAGUUCUUCAAAUUGAUGUCUGCCUUCAAACAUGACGAUUGCUUUUCCAGCCACCCAGGCUUUUUCAGAAGGGUCUCCAAAAGCCUCCAACAGAGGAUUGAGCAUCA
B10: chr3:67279072:67279073:+_ENSMUSG00000027774_ENSMUST00000077271|mus_mus|FALSE|FALSE (ssRNA)
RNA: GGGAGUUCUACAGUCCGACGAUCUGCCCAGAAUCCUACCUCUUGAUGAGAGGACUGUGAGUUUUGAGGCCAACAGGGGCUAUAUACACACAGCCCUUAUGUCCAAAAAAAAAAAAAGCAGUGAAGUAAAUUUAUAUAUAUUUUCAACAGAGGAUUGAGCAUCA
B11: chr7:151048522:151048523:+_ENSG00000013374_ENST00000566856|hu_mus|hu_hu_hu_mus_True|48_98 (ssRNA)
RNA: GGGAGUUCUACAGUCCGACGAUCCUGUUUCUUAUUUAUGACAAUUUUGAUGUAAUUUUCUUGAAAUCCGAAAGUUUCAGCUAUUUGGGACCUCAGUUCUCUACCAGUGACAUGCAAGCGGGUCUCCAACAAGCUUUUCUUAUCCAACAGAGGAUUGAGCAUCA
B12: chr1:133829981:133829982:+_ENSMUSG00000026434_ENSMUST00000062264|mus_hu|FALSE|FALSE (ssRNA)
RNA: B8 RNA with G80U, G81A
B13: chr7:138235809:138235810:+_ENSG00000122779_ENST00000415680|hu_mus|FALSE|FALSE (ssRNA)
RNA: GGGAGUUCUACAGUCCGACGAUCAGAAGCAUCACACCUUGCACGAAGAAGGUGCCGUAACCUGUAUGUAAUCAGCCGCUUGCUGUACAGCAAGGCUGUGCUGCUGCCACUGGAAACAGCCCAUUUAGAAAAAUGCAUGACGUGCAACAGAGGAUUGAGCAUCA
B14: chr16:49524686:49524687:-_ENSG00000102935_ENST00000562871|hu_mus|FALSE|FALSE (ssRNA)
RNA: GGGAGUUCUACAGUCCGACGAUCAAUUAAAAGGAAAUAUUCAGACAAUAGCCAAGCAAUCACAUCACGAUGCACAAUUACCUAGAAUUGCAAUUAAAAAGUAGUUAACUGAAGGGGGGGGGGGGGAGAAAGAAAAACAAGAAACAACAGAGGAUUGAGCAUCA
B15: chr3:120321071:120321072:+_ENSG00000065518_ENST00000184266|hu_hu|FALSE|FALSE (ssRNA)
RNA: GGGAGUUCUACAGUCCGACGAUCUCAUUGCCAGACUUAAUAUGAGAGGUGAAAUGUUCGAUCCAAUUUUCCUUCCUGGAUAAGUUUUUCUUUCCUAUCCCUCUCAGUUUUGAUAAUAUAAUAAAUGAAGAUGAGGGGCCCAAACAACAGAGGAUUGAGCAUCA
B16: chr2:203071746:203071747:-_ENSG00000116030_ENST00000392246|hu_hu|FALSE|FALSE (ssRNA)
RNA: GGGAGUUCUACAGUCCGACGAUCCACCACAAGCCUGAAAAUGCAAUGUCCUGAAAAAGGUGACCUCUCUGUGCACACGUAAUUUUUAAAAAGGAGAGGGUAAUAUGAAGGGGACUGAGGCUUGAUCACCAAAAAUCAGCACAACAACAGAGGAUUGAGCAUCA

target: T1, UNK ZnF1-3; assay: nsRBNS (natural sequence RNA bind-n-seq); RBNS binding buffer (assumed for nsRBNS): 25 mM Tris pH 7.5, 150 mM KCl, 3 mM MgCl2, 0.01% Triton X-100, 500 ug/ml BSA, 20 U/ml SUPERase-In, 4 C; UNK is unkempt and MSI1 is Musashi-1; names of the RNAs are library labels; protein concentration not given here; high values mean tight binding

| Binder | binding signal |
| --- | --- |
| B1 | 1.15 enrichment R |
| B2 | 0.923 enrichment R |
| B3 | 1.16 enrichment R |
| B4 | 1.04 enrichment R |
| B5 | 0.906 enrichment R |
| B6 | 2 enrichment R |
| B7 | 0.999 enrichment R |
| B8 | 5.06 enrichment R |
| B9 | 0.635 enrichment R |
| B10 | 4.32 enrichment R |
| B11 | 0.854 enrichment R |
| B12 | 4.97 enrichment R |
| B13 | 0.971 enrichment R |
| B14 | 1.26 enrichment R |
| B15 | 2.02 enrichment R |
| B16 | 3.8 enrichment R |
